T1: UNK ZnF1-3 (human, UniProt Q9C0B0 31-174)
T1 sequence: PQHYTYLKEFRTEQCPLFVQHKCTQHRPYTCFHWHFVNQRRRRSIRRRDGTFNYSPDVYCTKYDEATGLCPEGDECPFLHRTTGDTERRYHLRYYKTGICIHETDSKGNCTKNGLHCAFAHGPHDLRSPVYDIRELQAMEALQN

B1: chr16:57198444:57198445:-_ENSMUSG00000022749_ENSMUST00000023431|mus_mus|motif|central (ssRNA)
RNA: GGGAGUUCUACAGUCCGACGAUCCCUAAAAGAAGCUGGCGUCUUACUACAGUAAUACUGAGCCAAAGAGAACAGGUCUUCGGUGUCUUCCAGAUUCAGGCUGGCCGGGGUACUUUCCAAAAAGCGGAUAACUUCUUCUUUGCUCAACAGAGGAUUGAGCAUCA
B2: chr22:36164377:36164378:-_ENSG00000100320_ENST00000405409|hu_hu|motif|central (ssRNA)
RNA: GGGAGUUCUACAGUCCGACGAUCACGGCCCUCUACCACGGUGCCGUGUAAUUUCUCCCUGGCCCUGUCUGCAUCAGCACGGUUCUCGAAAGUUACGAACCCGAAUCCCUUAGAGCCACGUUCAUUAAAGAUUAUUUCUACAUCCAACAGAGGAUUGAGCAUCA
B3: chr6:86333760:86333761:-_ENSG00000135316_ENST00000355238|hu_mus|hu_hu_hu_mus_True|98_108 (ssRNA)
RNA: GGGAGUUCUACAGUCCGACGAUCUUCUUCAAGAAUCUGUUCCUUGGUUUUACUCUUAGGAAUCGAGCCCACAAAAAGCCUAUUGUUGGCAACUGAGAUGCAGACACCAAUGUGCUUCCCGGAACGAAUUUCAUGAUUAUUAUACAACAGAGGAUUGAGCAUCA
B4: chr12:493273:493274:-_ENSG00000073614_ENST00000399788|hu_mus|hu_hu_hu_mus_False|58_108 (ssRNA)
RNA: GGGAGUUCUACAGUCCGACGAUCUUUUCUCUCUACCACAGGGAUCUUCAAUGUAGAUCCUUGAAGUUCCCAAAAUUUUGCUAGUUGAUCCAAGAAGUCCAAUCUUACUCUAGUCAUUGCCUCAAGUUCAUUCAGGCGCUGGACCAACAGAGGAUUGAGCAUCA
B5: chr2:117093540:117093541:+_ENSMUSG00000027349_ENSMUST00000028825|mus_hu|motif|central (ssRNA)
RNA: GGGAGUUCUACAGUCCGACGAUCCAUUGUAAUCGUUGUCUUGGGUGACAAAGCAUAACGCUUAGGCUGAUAAAUUCUUGCGGUAUCAUCUGUUUUUACCUUUGCUCUAUCAGACCAUCCAAAGGACUGUACAGUCACAUCUAACAACAGAGGAUUGAGCAUCA
B6: chr16:45382771:45382772:-_ENSMUSG00000022661_ENSMUST00000163230|mus_mus|mus_mus_mus_hu_True|8_28 (ssRNA)
RNA: GGGAGUUCUACAGUCCGACGAUCCUGGGUCAUGUUAUAAGACAAAUGGACAGGGAGGGCAUGCUUCUCAAAAAAUGUGAGCUAUUGUCUAAGACUAACAAUAUUUACUAAGUGCUAAAAAUAAGUUUUAAAUGGACGUUAAGACAACAGAGGAUUGAGCAUCA
B7: chr16:45382771:45382772:-_ENSMUSG00000022661_ENSMUST00000163230|mus_mus|mus_mus_mus_hu_True|28_28 (ssRNA)
RNA: B6 RNA with U127A, U128A, A130U, A131G, U132A, G133A, G134U, C136A
B8: chr16:45382771:45382772:-_ENSMUSG00000022661_ENSMUST00000163230|mus_mus|mus_mus_mus_hu_True|1_28 (ssRNA)
RNA: GGGAGUUCUACAGUCCGACGAUCCUGGGUCAUGUUAUAAGACAAAUGGACAGGGAGGGCAUGCUUCUCAAAAAAUGUGAGCUAUUGUCUAAGACUAACAAUAUUUACUAAGUGCUAAAAAUAAGUUAAAUGAAUAAACAUUACCAACAGAGGAUUGAGCAUCA
B9: chr16:45382771:45382772:-_ENSMUSG00000022661_ENSMUST00000163230|mus_mus|mus_mus_mus_hu_True|28_98 (ssRNA)
RNA: GGGAGUUCUACAGUCCGACGAUCCUGGGUCAUGUUAUGGGCCCAAUGGACAGGGAGGGCAUGCUUCUCAAAAAAUGUGAGCUAUUGUCUAAGACUAACAAUAUUUACUAAGUGCUAAAAAUAAGUUAAAUGAAUAAGUUAAGACAACAGAGGAUUGAGCAUCA
B10: chr16:45382771:45382772:-_ENSMUSG00000022661_ENSMUST00000163230|mus_mus|mus_mus_mus_hu_True|28_58 (ssRNA)
RNA: B9 RNA with G38A, G39A, C41A, C43A, G80A, U84C, G86C
B11: chr6:29491266:29491267:-_ENSMUSG00000012535_ENSMUST00000012679|mus_mus|FALSE|FALSE (ssRNA)
RNA: GGGAGUUCUACAGUCCGACGAUCGGGUUGGGCUCUACAUUAAAAGCAACUUUGACCCUGGCUAGUCCGGACUAUCAUCCCUAACCAUGAUAUAAGCAGACCAGGCUCCUUGUCUGGACAUUUCUAAAGGUGAACAGUUGGGGGCAACAGAGGAUUGAGCAUCA
B12: chr3:182775190:182775191:-_ENSG00000078070_ENST00000265594|hu_mus|FALSE|FALSE (ssRNA)
RNA: GGGAGUUCUACAGUCCGACGAUCCUGCACACUACAGUCUCUUUCAAACAAGUACACUGCGUUGCCAUGGUGAUCACCAAACACCUGGACUUCUACAUGCCUUGGAGUGUCCACGAACUUCUCGAUCAACAUUGCAUCAUCAUUCAACAGAGGAUUGAGCAUCA
B13: 49705422_49710499_381_CDS_ENSG00000102531_ENST00000398316|human|control|control (ssRNA)
RNA: GGGAGUUCUACAGUCCGACGAUCAAAGUUGGACCUUCCAUGUGUAGAGUGAGCAUCUACAUCUCCAUAGACUUGUGAAGACUGAUACUGUGGCAUAUACUGUGUUGUCAUGUCUCCAGCUCCAGUCACGGGUGAGUACAUAUGCAACAGAGGAUUGAGCAUCA
B14: chr1:39494564:39494565:+_ENSG00000168653_ENST00000372967|hu_hu|hu_hu_hu_mus_True|1_1 (ssRNA)
RNA: GGGAGUUCUACAGUCCGACGAUCAUGCAUUCGCCUCAUCGUUUUGUACCGAAGCAAGCACUCUUCGAAGUCAUCGAACUCUAUCUUGCACUCCUUUUUCGCCCGGGUCCCACCGAUCCCGUGUGCACACUCUAUCCAUUCUUUCAACAGAGGAUUGAGCAUCA
B15: 117841126_117842589_621_3pUTR_ENSMUSG00000033326_ENSMUST00000106406|mouse|control|control (ssRNA)
RNA: GGGAGUUCUACAGUCCGACGAUCCUUCUCCACCAGGUCCAGGAUGGUCUUCAGCCGGCCGAUAUUCCACUCAUCAACGUGCUGUUCAUAGAGAGUACCAUUCACGUCUGCUCCAUAGAUGGGAGGAUUGAAUGUGAGGUUUUUCAACAGAGGAUUGAGCAUCA
B16: chr2:166765161:166765162:+_ENSMUSG00000002718_ENSMUST00000002790|mus_hu|motif|central (ssRNA)
RNA: GGGAGUUCUACAGUCCGACGAUCGGAUAAACAUAUUGCUUCAAACAUGUAGUGAUUAAAGUGAGGUUUGCUUGGGUUCUUACGGACAGCUAAUAGCUUCUGUGUAAGCUGAGUGAUGAGAGUAGGGAUGUAGGGGAUUAUGGCCAACAGAGGAUUGAGCAUCA
B17: chr16:8858281:8858282:+_ENSMUSG00000022507_ENSMUST00000023150|mus_mus|FALSE|FALSE (ssRNA)
RNA: GGGAGUUCUACAGUCCGACGAUCCUCAUGAGGUGAGGAGGUGCUACAUAUUGAAUGCAAUGGAAAAAAGUAACCAGUGCUAAAGUUUUUAAAAAGUUUAAUGGAGCCAAUAAUUCGGCAUAUAAAUUGUGUUCUGGCAGACAUCAACAGAGGAUUGAGCAUCA
B18: chr16:45382771:45382772:-_ENSMUSG00000022661_ENSMUST00000163230|mus_mus|mus_mus_mus_hu_True|28_48 (ssRNA)
RNA: B9 RNA with G38A, G39A, C41A, C43A, U87A
B19: chr16:45382771:45382772:-_ENSMUSG00000022661_ENSMUST00000163230|mus_mus|mus_mus_mus_hu_True|28_38 (ssRNA)
RNA: B9 RNA with G38A, G39A, C41A, C43A, U105G, A106C
B20: chr16:45382771:45382772:-_ENSMUSG00000022661_ENSMUST00000163230|mus_mus|mus_mus_mus_hu_True|28_108 (ssRNA)
RNA: B9 RNA with G27A, C30G, A31U, G33A, A36G, G38A, G39A, C41A, C43A
B21: chr16:8858281:8858282:+_ENSMUSG00000022507_ENSMUST00000023150|mus_mus|motif|central (ssRNA)
RNA: B17 RNA with U80G, A81G
B22: chr5:128440902:128440903:+_ENSG00000066583_ENST00000173527|hu_mus|hu_hu_hu_mus_True|38_48 (ssRNA)
RNA: GGGAGUUCUACAGUCCGACGAUCUUGAACGGUGCUGCCAAGUCCUUUGGGGUAUUGUUCCGUUAUGAUAACUGGAAUCCCUAAGAUCCGGGCCCCUUGCAACAAUCUCUGUCCCACACUAAUGAUGUCCCCAAAGUAUUUGAUCAACAGAGGAUUGAGCAUCA

Substitutions are numbered along the chain they refer to. In all, about 24,000 sequences were measured (“enrichment r”: median about 0.99, highest 2% from about 3.7 on). What follows is part of a selection rich in the highest values, with near analogues and random picks from the rest.

The target in this test is T1, UNK ZnF1-3. As to the kind of experiment: nsRBNS (natural sequence RNA bind-n-seq); RBNS binding buffer (assumed for nsRBNS): 25 mM Tris pH 7.5, 150 mM KCl, 3 mM MgCl2, 0.01% Triton X-100, 500 ug/ml BSA, 20 U/ml SUPERase-In, 4 C; UNK is unkempt and MSI1 is Musashi-1; names of the RNAs are library labels; protein concentration not given here; high values mean tight binding.
As to B1, the binding signal came to 1.25 enrichment R.

In the case of B2, the binding signal turned out to be 0.844 enrichment R. Molecule B3 gave a binding signal of 1.34 enrichment R. Turning to B4, the binding signal was found to be 0.801 enrichment R. To B5 belongs 0.494 enrichment R.

In the case of B6, the binding signal stood at 5.08 enrichment R.

On to B7, for which the binding signal stood at 11.4 enrichment R. To B8 belongs 3.32 enrichment R; to B9, 8.35 enrichment R; to B10, 3.92 enrichment R. For B11, the binding signal was 0.897 enrichment R.

B12: the binding signal is 0.969 enrichment R. The same measure for B13: 0.997 enrichment R. To B14 belongs 0.706 enrichment R; to B15, 1.09 enrichment R.

For the molecule B16, the binding signal stood at 1.62 enrichment R. The same measure for B17: 5.62 enrichment R; for B18: 7.16 enrichment R. B19 showed a binding signal of 12.5 enrichment R. B20 registered a binding signal of 10.2 enrichment R. The same measure for B21: 3.41 enrichment R; for B22: 0.772 enrichment R.

These data come from PMC12136788.
